± gives the standard deviation of the averaged measurements. Over roughly 25,000 sequences, “ln(normalized median fluorescence intensity)” has its median near 10; the highest 2% begin near 12. The sample holds the highest values, similar sequences and a random draw of the others, so the mix is not that of the screen.
System: PfAP2-G AP2 domain (GST-tagged)
Experiment: gcPBM binding intensity (ln(normalized median fluorescence intensity)); higher = stronger DNA binding
Procedure, shortened: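 After 1 h on an Agilent 4 × 180k array of primer-extended double-stranded 36-bp intergenic genomic probes and negative controls, bound GST-tagged P. falciparum DNA-binding domains were detected with Alexa488 anti-GST antibody and scanned at 488 nm. The domains had been expressed in E. coli, and binding took place in 1× PBS with 1% milk, 0.2 mg/ml BSA, 0.5% salmon testes DNA and 0.03% Triton X-100. Binding intensity is the highest Masliner-normalised natural-log median intensity across replicate spots of either probe orientation.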

Row | Sequence | gcPBM binding intensity (ln)
1 | ACCCAAGAGAAAAGAGAAAGAAATATGTGTATATTG [GTGCAC_negctrl_site214] | 9.92 ± 0.042
2 | AGTTATATGTACTACACACGTACACAAAATAAGATA [CACACA_site3719] | 11.6 ± 0.75
3 | AGAAATATATATATATATATATATATATATATATAT [TGCATGCA_negctrl_site375] | 10 ± 0.88
4 | TTTATATATTTTAGGAGTACATTAAATTATACCTTA [XGTACX_site5600] | 11.5 ± 0.89
5 | CAAATGGTAAATGAAAGTACAAATTGTTTTGATTAA [XGTACX_site1536] | 10.8 ± 0.4
6 | TATTTTTTTTTTTTTTTTTTTACCTTTCCACTCAAA [CACACA_negctrl_site1454] | 9.84 ± 0.34
7 | TATTAAGTATTTTACGTACACACTTATAAATGTACA [CACACA_site3885] | 11.7 ± 0.82
8 | TTATAAATATAATATTGTACAAAATTTTAACATGTC [XGTACX_site5259] | 10.9 ± 0.59
9 | TTGCCCATTTCATTAACACACAAATGTTTATATTCT [CACACA_site4569] | 10.17 ± 0.071
10 | TTTTTTTTTTTGTGAGTGCACGTATGAAGAGAAAAA | 10.9 ± 0.8
11 | TAATAAATCAAATGCACACACACAAAAAAAAAAAAA [CACACA_site161] | 10 ± 0.49
12 | TCTTATGATGGAATGTTAAATATTACATTTTGTTTA [TGCATGCA_negctrl_site503] | 9.51 ± 0.22
13 | ATTGATAAATTAACTAGTACACATATAAATATATTA [XGTACX_site2325] | 11.3 ± 0.93
14 | ACATTTTTGGTTTTAGTGCAATATGAATTATTTTAT | 10.12 ± 0.078
15 | TTTTAATGATATATGAGTACACATTGTTTTTTATAA [XGTACX_site1072] | 11.6 ± 1
16 | TTATTATAAATGTTTTGTACGTACATCCGAAAATAA [XGTACX_site2175] | 11.7 ± 1.2
17 | TTATTAAAAATGGTATGTACGCACATAATATATATA [XGTACX_site3230] | 11.5 ± 0.71
18 | TACACAAAACATAAAAGTACATAATAATAAAGTTAA [XGTACX_site8872] | 11.3 ± 0.6
19 | ATTTATATTTATAAATGTACACATATATATTTCATT [XGTACX_site2723] | 11.2 ± 0.63
20 | TAGAATAATCTATAAACACACAAACACAACAAAAGA [CACACA_site7861] | 10.3 ± 0.32

Row | Sequence | gcPBM binding intensity (ln)
21 | ATTAAGTTCAAATGTAGTACGTGTAAAAAAAAAAAA [XGTACX_site1578] | 11.4 ± 0.83
22 | ATATATCATCATGTATGTACACACATACATATATTA [XGTACX_site2814] | 11.2 ± 0.74
23 | AATAAACATATATGTACACACATATACATATATATA [CACACA_site2848] | 11.4 ± 1.2
24 | ATAAAATATAAAAATTGTACGATAATAATAGTAGGA [XGTACX_site8951] | 10.8 ± 0.36
25 | TATATAAACATCGGTAGTACACACATTCATGTATTT [XGTACX_site6443] | 11.5 ± 0.71
26 | CTTTAACCTTTTTATTGTACTTTTAATATTTTAAAA [XGTACX_site4457] | 11.4 ± 0.86
27 | ATTATAACACCTCCCCCCCTTTTTTTATGAAGACCA [CACACA_negctrl_site1043] | 11.8 ± 0.86
28 | ATATTTATTTATTTATGTACGCACACAGTTGATATT [XGTACX_site5808] | 11.7 ± 1
29 | ATTTGGCATAAACACACACACACACCCACCCACATA [CACACA_site8096] | 10.6 ± 0.38
30 | AATTTTTTAAATGTGTGTACATATTATTTAAATAAT [XGTACX_site5967] | 11.5 ± 0.73
31 | AAAAAATACTTATAAAGTACTAATATATATAAGCAG [XGTACX_site743] | 10.9 ± 0.48
32 | AAATGTATAATTTTTTAATACACTTATTTAAAATAA [CACACA_negctrl_site797] | 10.1 ± 0.2
33 | TCTTCACCACGTGGAAGTACATAAAAAGATACACAA [XGTACX_site4747] | 11.4 ± 0.93
34 | AAAATAATGTTTATATGTACATATATATATATATAT [XGTACX_site8815] | 11 ± 0.57
35 | ACGGGCGACACATAAGTGCGCAAAAAAAAAAAAATA [GTGCAC_site9688] | 10.4 ± 0.46
36 | ATGTATATTTTTAAAAGTACAGAATTTTCATATGAA [XGTACX_site5754] | 11.3 ± 0.93
37 | ATATATTATTTCTAGTGTACATACCCATATATAATA [XGTACX_site8902] | 11.2 ± 0.69
38 | ATGCGTTTAGCAAAAAGTACATATATATATAATATT [XGTACX_site1928] | 11.2 ± 0.73
39 | TATTTATTTATGTACGCACACAGTTGATATTAATTC [CACACA_site2754] | 11.6 ± 0.96
40 | ATATAAAATAAATAAGTGCAGATAAATTTATGTGAC [GTGCAC_site9504] | 10.25 ± 0.057

Row | Sequence | gcPBM binding intensity (ln)
41 | AAACGTGCGTATATGTGTACGCATATATATATATAT [XGTACX_site5252] | 11.6 ± 1
42 | ATATATATAATATAGGTGCACTACTTATTTAAAAAA | 10.5 ± 0.36
43 | AATACATATGGGTGTACACATTATATATATATATAT [CACACA_site4601] | 11.6 ± 0.89
44 | CTTTAAACCCTGAACACACACAAATACACCCAAAAA [CACACA_site4297] | 10.7 ± 0.54
45 | AACAATTAGAACTTTGCACACTTCTATATATTTTGT [CACACA_site674] | 9.91 ± 0.2
46 | ACATAAATAATAAAAACACACATATGTACATATATA [CACACA_site1913] | 11.3 ± 0.79
47 | GATATAAGGGTATGAAGTACATAAATATTTTATGCT [XGTACX_site1886] | 11.3 ± 0.88
48 | TATTATATATATAGGTGTACGCATTTGTCCTTTATA [XGTACX_site1385] | 11.7 ± 1.1
49 | ATATATTAATAATTTTGTACGCATTTCCTTTTTATT [XGTACX_site1638] | 11.5 ± 1
50 | TATTATGTATGTATATGTACGTATCTTATTTTATTT [XGTACX_site5008] | 11.3 ± 0.76
51 | AAGTTTTATTTAAATTGTACTAAAATTTTTATATTA [XGTACX_site7065] | 11 ± 0.69
52 | ACATATATATAAAGGTGTACACATATATATATATAT [XGTACX_site4779] | 11.7 ± 0.76
53 | TAACATAAATTTAGGAGTACACTTTTTATACATACA [XGTACX_site4066] | 11.7 ± 1
54 | TAAGCCAAGGGATAAATAAAATAACAAAATGAAATC [GTGCAC_negctrl_site601] | 9.66 ± 0.36
55 | GGAAACCTTTTTTTTACACACAATATATTAAGACTT [CACACA_site4899] | 9.86 ± 0.014
56 | TATATCTACTACACACGTACACAAAATAAGATACCT [XGTACX_site7886] | 11.5 ± 0.97
57 | TATAATATATTTTAATGTACGTACATCCCGATTAAT [XGTACX_site7651] | 11.7 ± 0.86
58 | AAAATTATTAAATATGTACACACGTACATTTTATAA [CACACA_site8750] | 11.6 ± 0.88
59 | TATATACAATATAGGTGTACATTTTTTTATCTATTT [XGTACX_site8431] | 11.3 ± 0.69

Source: the supplement of paper PMC11417369
